ADAM17 inh – ADAM17 inhibition, QFRET primary screen | inhibition, % at 6.95 µM | actives 0.83% (n = 370,000) | recombinant ADAM17, EDANS/DABCYL FRET peptide cleavage | AID 720648 | P78536;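 active means inhibition above the mean of compounds lying between control limits plus 3 SD, set per campaign, cut at about 8.5% in these data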
Target sequence (P78536 215-824 limits assumed): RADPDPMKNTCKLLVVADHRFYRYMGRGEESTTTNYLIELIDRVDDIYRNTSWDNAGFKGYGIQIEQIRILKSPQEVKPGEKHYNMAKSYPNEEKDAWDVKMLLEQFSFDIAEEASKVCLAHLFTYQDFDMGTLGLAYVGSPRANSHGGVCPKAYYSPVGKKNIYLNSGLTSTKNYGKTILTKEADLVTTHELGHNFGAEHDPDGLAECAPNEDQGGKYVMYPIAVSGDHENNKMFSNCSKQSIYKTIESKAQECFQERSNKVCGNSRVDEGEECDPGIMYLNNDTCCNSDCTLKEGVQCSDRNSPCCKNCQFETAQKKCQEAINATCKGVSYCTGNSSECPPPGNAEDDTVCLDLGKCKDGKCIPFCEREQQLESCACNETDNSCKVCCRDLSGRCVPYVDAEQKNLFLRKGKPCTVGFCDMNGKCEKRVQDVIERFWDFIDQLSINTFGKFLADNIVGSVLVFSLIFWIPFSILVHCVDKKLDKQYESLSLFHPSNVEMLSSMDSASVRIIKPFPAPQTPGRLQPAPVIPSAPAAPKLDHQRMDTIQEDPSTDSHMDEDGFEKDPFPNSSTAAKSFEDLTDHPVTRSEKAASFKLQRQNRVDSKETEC
proKLK7 act – proKLK7 (human) activation, primary screen | actives 0.9% (n = 370,000) | purified proKLK7, EDANS-DABCYL substrate fluorescence; 100% is mature enzyme control, 0% vehicle | activation, % at 7 µM | AID 652039 | P49862;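 active means activation above the mean of all tested compounds plus 3 SD, computed per campaign excluding outliers beyond control limits, cut at about 13% in these data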
PLCg1 inh – inhibitors of human phospholipase C gamma1 | P19174 | AID 720700 | purified PLC-gamma1, fluorogenic substrate, fluorescence | inhibition, % at 12.2 µM | actives 0.84% (n = 370,000); in the data active means inhibition above about 9.5%
ADAM10 inh – inhibitors of human ADAM10; O14672; recombinant ADAM10, EDANS/DABCYL FRET peptide cleavage, 3 h; inhibition, % at 7 µM; actives 0.62% (n = 370,000);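 active means inhibition above a per-campaign cutoff equal to the mean of compounds falling between control-based bounds plus 3 SD, cut at about 20% in these data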
PLCb3 inh – blocks human PLC-beta3 enzyme activity | Q01970 | Purified PLC-beta3, fluorogenic substrate, fluorescence | inhibition, % at 12.2 µM | actives 0.18% (n = 370,000) | AID 720704; in the data active means inhibition above about 11%
ADAM10 ctr – counter-screen for ADAM17 exosite inhibitors: inhibitors of human ADAM10 | shares compounds with ADAM17 inh | recombinant ADAM10, EDANS/DABCYL FRET peptide cleavage, 3 h | inhibition, % at 6.95 µM | actives 47% (n = 2,900) | AID 743256;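 active means mean inhibition over the triplicate runs exceeds the activity threshold set in the earlier primary screen, cut at about 20% in these data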
ADAM17 confirm – confirmation of inhibitors of human ADAM17. shares compounds with ADAM17 inh. recombinant ADAM17, EDANS/DABCYL QFRET peptide cleavage. inhibition, % at 6.95 µM. actives 65% (n = 2,900). AID 743257;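 active means mean inhibition across replicates above the hit cutoff set in the primary screen, cut at about 8.5% in these data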
Numbers stand for hits; n = inactive; x = no result given. A selection: hits, their analogues and other compounds. The true share with any hit is near 2.9%.

SMILES | ADAM17 inh | proKLK7 act | PLCg1 inh | ADAM10 inh | PLCb3 inh | ADAM10 ctr | ADAM17 confirm
N=C(N)SCc1ccccc1Cl | 9.4 | n | n | n | n | n | n
CC1(C)CC(=O)c2sc(NS(=O)(=O)c3ccc([N+](=O)[O-])cc3)nc2C1 | 15.8 | n | n | n | n | 21.9 | n
CCOC(=O)[C@]12CCC=C1N(Cc1ccccc1)C(=O)[C@H](CC(=O)NCC13CC4CC(CC(C4)C1)C3)C2 | n | n | n | n | n | x | x
CCC1Oc2ccc(C)cc2N(CC(=O)NCCN2CCOCC2)C1=O (stereo not given) | n | n | n | n | n | x | x
N/C(=N\N=C\c1cccc([N+](=O)[O-])c1)c1nonc1N | n | n | n | n | n | x | x
Cc1ccc(S(=O)(=O)N2C=C(c3ccccc3)c3ccccc3-c3ccccc32)cc1 | n | x | n | n | n | x | x
CCCCc1cc(=O)oc2cc(C)cc(OCC(=O)NC(Cc3ccc(Cl)cc3)C(=O)O)c12 (stereo not given) | n | n | n | n | n | x | x
O=C1/C(=C/c2cccc([N+](=O)[O-])c2)CCc2ccccc21 | n | n | n | n | n | x | x
Cc1cc(NC(=O)COc2cc(F)cc(F)c2)n(-c2ccccc2)n1 | n | n | n | n | n | x | x
COc1ccc(S[C@]2(C(=O)N3CCOCC3)CC(=O)N(C(=O)/C=C/c3ccccc3)[C@@H]2c2ccc(OC)cc2)cc1 | n | n | n | n | n | x | x
CCCc1ccc(Oc2c(-c3ccc(O)c(C)c3O)n[nH]c2C)cc1 | 9.0 | n | n | n | n | n | n
Cc1cccc(N2CCN(c3ccc(N4C(=O)CCCC4=O)cc3[N+](=O)[O-])CC2)c1C | 14 | n | n | n | n | n | n
O=C(Nc1ccc2c(c1)OCO2)O[C@@H]1CC[C@@]23CCCN2C(=O)CCC[C@H]3C1 | n | x | n | n | n | x | x
C=CCN(CC#Cc1ccc(C(F)(F)F)cc1)Cc1ccc(OC)cc1OC | n | n | n | n | n | x | x
CCO[C@H]1OC(C(=O)NCc2nc3ccccc3[nH]2)=C[C@@H](c2csc3ccccc23)[C@@H]1CCCO | 12.4 | n | n | n | n | n | n
O=S(=O)(c1cc2ccccc2s1)n1c(CN2CCOCC2)nc2ccccc21 | n | n | n | n | n | x | x
COc1ccc(CNC(=O)C2CCN(C(=O)[C@@H](CC(C)C)NC(=O)OC(C)(C)C)CC2)cc1 | 8.6 | n | n | n | n | n | n
CCOC(=O)CCCc1c[nH]c2ccccc12 | n | n | n | n | n | x | x
CC(C)CN(C(=O)COC(=O)CCC(=O)c1ccc(F)cc1)c1c(N)n(Cc2ccccc2)c(=O)[nH]c1=O | 13 | n | n | n | n | n | n
COc1ccc(OC)c(NC(=O)C2CC(C)=C(C)CC2C(=O)O)c1 (stereo not given) | 11 | n | n | n | n | n | n
CCOC(=O)/C(=N/Nc1ccccc1)c1csc(Nc2ccccc2)n1 | 11 | n | n | n | n | n | n
Cc1ccc(S(=O)(=O)N2C[C@H]3C(=O)C[C@@H](c4ccccc4F)N(S(=O)(=O)c4ccc(C)cc4)[C@H]3C[C@H]2c2ccccc2)cc1 | 10 | n | n | n | n | n | n
Cc1ccc2nc(N3CCC(C(=O)O)CC3)nc(-c3ccccc3)c2c1 | n | n | n | n | n | x | x
COc1ccc(C(C)C)cc1S(=O)(=O)Nc1ccccn1 | 10 | n | n | n | n | n | n
O=C1CC(=O)N(C2CCCCC2)C(=O)N1c1ccccc1S(=O)(=O)Oc1ccccc1 | n | n | n | n | n | x | x
SMILES | ADAM17 inh | proKLK7 act | PLCg1 inh | ADAM10 inh | PLCb3 inh | ADAM10 ctr | ADAM17 confirm
CN(C)S(=O)(=O)c1cc(NC(=O)COC(=O)CCc2ccccc2)ccc1Cl | n | n | n | n | n | x | x
CC(C)(C)OC(=O)NCCCCCc1cn([C@@H](CO)C(=O)NCCCCCCCCCCC(=O)N2CCN(C(=O)OC(C)(C)C)CC2)nn1 | n | n | n | n | n | x | x
CCc1ccc(NC(=O)COC(=O)/C=C/c2ccco2)cc1 | 11.3 | n | n | n | n | n | n
COc1ccc(Oc2cc(C(F)(F)F)nc(N(C)C)n2)cc1 | n | n | n | n | n | x | x
OCC[C@@H]1C[C@H](O)[C@@H](O)[C@@]2(OCCc3cc(C(F)(F)F)ccc32)O1 | n | n | n | n | n | x | x
c1cc(-c2ccc3c(c2)CCO3)n2cnnc2c1 | n | n | n | n | n | x | x
CCC(C)NS(=O)(=O)c1ccc(S(=O)(=O)N(CC(=O)Nc2ccccc2)Cc2ccco2)cc1 (stereo not given) | 8.9 | n | n | n | n | 20.2 | 11.0
CC(=O)c1cccc(NC(=O)C(C)OC(=O)c2cc(C)oc2C)c1 (stereo not given) | n | n | n | n | n | x | x
CS(=O)(=O)NCc1nnc(SCC(=O)NC2CCCCC2)n1-c1ccc(F)cc1 | 9.1 | n | n | n | n | n | n
CCOC(=O)c1c(NC(=O)C2C3C=CC(CC3)C2C(=O)O)sc(C)c1C (stereo not given) | 9.1 | n | n | n | n | n | n
Cc1ccccc1NC(=O)Cc1nc(COC(=O)c2ccc(Cl)nc2)cs1 | 8.7 | n | n | n | n | n | n
CCCOC(=O)c1ccc(Oc2c(-c3ccc(OCC)cc3O)n[nH]c2C)cc1 | 9.8 | n | n | n | n | 24.4 | 14.8
O=C(N[C@H]1C/C=C\C[C@@H](CC(=O)N(CCO)Cc2ccccc2)C(=O)NC[C@H](c2ccccc2)OC1=O)OCC1c2ccccc2-c2ccccc21 | 17 | n | n | n | n | n | n
Cn1c(C(=O)N2CCN(c3ccc(F)cc3)CC2)cc2ccccc21 | n | n | n | n | n | x | x
C[C@H]1[C@@H](OC(=O)NCc2cccnc2)CC[C@@]23CCCN2C(=O)CCC[C@@H]13 | n | x | n | n | n | x | x
COc1ccc(NS(=O)(=O)c2ccc(OC)c(NC(=O)CCC3CCCC3)c2)cc1 | 12 | n | n | n | n | n | 12
CCCCC(=O)Nc1cccc(-c2csc(-c3ccccc3)n2)c1 | 8.9 | n | n | n | n | 22 | 17
CCOc1ccc(S(=O)(=O)Nc2ccc3c(c2)OCO3)cc1 | n | n | n | n | n | x | x
CCOCCCn1c(SC(C(=O)Nc2cc(C)ccc2C)c2ccccc2)nnc1-c1ccc(Cl)cc1 (stereo not given) | 9.9 | n | n | n | n | n | n

Screens deposited in PubChem BioAssay by The Scripps Research Institute Molecular Screening Center.
